Inconclusive results are not listed. Entries that show only a call come without a potency. The source made the active and inactive calls. Calls follow the shape of the dose curve; as a rule, active = well fitted curve in the direction sought with a large enough effect; inconclusive = small, poorly fitted or top-dose-only effect, or another doubt; inactive = no such curve, though single readings can be large; an effect the other way counts as inactive or inconclusive.
Columns and labels:
[1] = target: Protein phosphatase 1D (Homo sapiens) (UniProt O15297); test: RapidFire Mass Spectrometry qHTS Assay for Modulators of WT P53-Induced Phosphatase 1 (WIP1) (AID 1347424); also: potency is read from the fitted curve at half-maximal effect
Sequence of Protein phosphatase 1D (Homo sapiens) (O15297 whole entry, looked up): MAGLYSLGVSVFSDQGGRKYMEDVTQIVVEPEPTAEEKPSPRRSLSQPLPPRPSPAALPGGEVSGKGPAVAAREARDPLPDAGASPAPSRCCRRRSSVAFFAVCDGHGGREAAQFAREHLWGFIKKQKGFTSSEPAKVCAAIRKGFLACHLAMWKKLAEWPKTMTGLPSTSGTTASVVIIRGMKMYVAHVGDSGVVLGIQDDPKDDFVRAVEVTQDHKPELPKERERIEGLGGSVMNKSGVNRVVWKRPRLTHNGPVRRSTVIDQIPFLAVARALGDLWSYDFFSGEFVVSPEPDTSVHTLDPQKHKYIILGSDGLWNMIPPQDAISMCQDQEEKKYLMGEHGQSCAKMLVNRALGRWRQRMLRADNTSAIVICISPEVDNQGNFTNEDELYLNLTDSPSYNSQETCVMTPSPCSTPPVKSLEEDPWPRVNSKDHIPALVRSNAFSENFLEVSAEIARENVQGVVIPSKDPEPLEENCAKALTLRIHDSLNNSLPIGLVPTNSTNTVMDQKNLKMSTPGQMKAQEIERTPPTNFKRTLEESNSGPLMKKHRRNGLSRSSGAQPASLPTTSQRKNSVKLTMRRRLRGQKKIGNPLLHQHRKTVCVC
Outline: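 RapidFire MS readout of dephosphorylated VEPPL-S-QETFS product, with 1 uM isotope-labelled peptide standard. Reaction: 10 nM WIP1, 2 uM phosphopeptide substrate, 5 min, room temperature, after 1 h compound preincubation; stopped with 0.5% formic acid.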

[2] = target: Protein phosphatase 1D (Homo sapiens) (UniProt O15297); test: Rhodamine-PBP qHTS Assay for Modulators of WT P53-Induced Phosphatase 1 (WIP1) (AID 1347425)
Outline: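 WIP1 (5 nM final) was preincubated with compound for 1 hour at room temperature. It then dephosphorylated 10 uM VEPPL-pS-QETFS peptide in Tris-HCl pH 7.5 with 30 mM MgCl2. Released Pi was detected by 10 uM Rh-PBP fluorescence (ex 525/em 598 nm) read at 1-min intervals for 11 min, as delta f1 - f0.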

[3] = Primary qHTS for inhibitors of La Crosse Virus (LACV) - induced cell death in SH-SY5Y cells (AID 1508616);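 also: top concentration of the series differs between compounds; higher means more rescue of cells from virus-induced death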
Outline: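 SH-SY5Y, 6000 cells/well; cpd via pin tool in DMSO; LACV 0.01 MOI; 6 d 37C 5% CO2; ATPLite, 5 min RT; luminescence normalized to ±virus DMSO controls.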

[4] = target: Calcium and integrin-binding protein 1 (Homo sapiens) (UniProt Q99828); test: Primary qHTS for Identification of Calcium Integrin Binding Protein 1 (CIB1) Competitor (AID 1508620); also: potency is read from the fitted curve at half-maximal effect
Sequence of Calcium and integrin-binding protein 1 (Homo sapiens) (Q99828 whole entry, looked up): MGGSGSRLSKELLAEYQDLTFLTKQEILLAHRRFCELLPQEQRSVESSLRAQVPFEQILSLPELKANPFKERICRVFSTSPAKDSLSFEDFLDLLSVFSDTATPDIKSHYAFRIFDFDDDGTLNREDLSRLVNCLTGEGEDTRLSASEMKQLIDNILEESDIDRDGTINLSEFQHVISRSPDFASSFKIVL
Outline: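 Fluorescence polarization competition: GST-tagged CIB1 (1 uM final) preincubated with compound 15 min at room temperature, then FITC-labelled alphaIIb peptide (100 nM final) added. After 15 min at room temperature, polarization read at Ex 480/Em 540.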

| Compound | Potency [1] | outcome [2] | outcome [3] | Potency [4] |
| --- | --- | --- | --- | --- |
| CCCC(=O)O[C@]1(C(=O)CCl)[C@@H](C)C[C@H]2[C@@H]3CCC4=CC(=O)C=C[C@]4(C)[C@@]3(F)C(=O)C[C@@]21C | inactive | inactive | inactive | inactive |
| Nc1c2ccccc2nc2ccccc12 | inactive | inactive | – | inactive |
| CCCCC(=O)OCC(=O)[C@H]1[C@H](C)C[C@H]2[C@@H]3C[C@H](F)C4=CC(=O)C=C[C@]4(C)[C@@]3(F)[C@@H](O)C[C@@]21C | inactive | inactive | inactive | inactive |
| CC(C)(C)c1ccc(O)c(O)c1 | – | inactive | – | inactive |
| CCCC(=O)O[C@]1(C(=O)CC)CC[C@H]2[C@@H]3CCC4=CC(=O)CC[C@]4(C)[C@H]3[C@@H](O)C[C@@]21C | inactive | inactive | inactive | inactive |
| CC(C)(c1ccc(O)cc1)c1ccc(O)cc1 | inactive | – | inactive | inactive |
| CC(=O)O[C@H]1CC[C@@]2(C)C(=CC[C@@H]3[C@@H]2CC[C@]2(C)C(C(C)=O)=CC[C@@H]32)C1 | inactive | inactive | – | inactive |
| Cc1cc2nc3ccc(=[N+](C)C)cc-3sc2cc1N | inactive | – | inactive | – |
| C[C@@H]1CCC[C@H](C)N1CCCC(O)(c1ccccc1)c1ccccn1 (stereo partly specified) | inactive | inactive | – | inactive |
| O=C(Nc1ccc(Cl)cc1)Nc1ccc(Cl)c(C(F)(F)F)c1 | 12.6 µM (active) | – | inactive | inactive |
| CCCCC(CC)COC(=O)c1ccccc1C(=O)O (stereo unspecified) | inactive | – | inactive | inactive |
| CCCCC/C=C\C/C=C\CCCCCCCC(=O)NC(C)c1ccccc1 (stereo unspecified) | inactive | inactive | inactive | inactive |
| O=C(c1ccco1)N1CCNCC1 | – | inactive | inactive | inactive |
| CCCCCCCCCCCCCC[N+](C)(C)C | – | inactive | – | inactive |
| Nc1ccc2cc3ccc(N)cc3nc2c1 | inactive | inactive | – | 2.24 µM (active) |

Reference: PubChem BioAssay (NCATS)
